From PMC7819943, “Rice protein-binding microarrays: a tool to detect cis-acting elements near promoter regions in rice”
Whole data set: some 35,000 sequences, median “fluorescence intensity (a.u.)” near 10,000, cut for the highest 2% near 52,000. Many of the other results were omitted from the sample, so the highest values are more common in it than they were.

What follows are sequences tested against T1, OsWOX13 (Oryza sativa, UniProt Q5QMM3 1-267) (assay: protein-binding microarray (RPBM); PBS, 2% BSA, 51.3 ng/ul salmon testes DNA, 50 uM zinc acetate, 200 nM TF, 25 C, 1 h; high values mean tight binding). Conditions: protein: recombinant; tags: N-terminal polyhistidine and DsRed monomer fusion (pET32a); label: CyDye5-dUTP incorporated in the synthesized complementary strand; 3' TTTTT single-stranded linker to array surface; dsDNA, one strand shown.
T1 sequence: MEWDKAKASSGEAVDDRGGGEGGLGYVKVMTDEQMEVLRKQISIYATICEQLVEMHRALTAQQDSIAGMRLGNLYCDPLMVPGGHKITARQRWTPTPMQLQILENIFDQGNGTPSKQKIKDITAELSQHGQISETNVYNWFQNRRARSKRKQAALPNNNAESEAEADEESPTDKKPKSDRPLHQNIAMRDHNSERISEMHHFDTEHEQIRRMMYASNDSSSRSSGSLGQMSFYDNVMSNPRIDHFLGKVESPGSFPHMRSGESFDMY
Method in brief: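 Per-feature fluorescence intensity (arbitrary units), read on an Axon 4000B scanner, is the binding signal. Transcription factors carrying an N-terminal polyhistidine tag and DsRed fusion were expressed in E. coli BL21-CodonPlus and purified on Ni–NTA. A custom Agilent array, made double-stranded by primer extension with Cy5-dUTP and blocked with 2% BSA, was incubated with 200 nM protein in PBS, 2% BSA, salmon testes DNA and 50 µM zinc acetate at 25 °C for 1 h and then washed.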

Sequence	binding signal
TATAGATTAGAGAATTAGTGGAGAACAAAATATAATAAAGCGGAGTCACCTAGTGCAG	5050 fluorescence intensity (a.u.)
TTGTTGTTATTTAATAAATTAGGAGATCAAATATGTTATTCGGAGTCACCTAGTGCAG	3300 fluorescence intensity (a.u.)
GGTAAATATAATAAATTATTGATCTAACAACTTGAAATTACGGAGTCACCTAGTGCAG	3460 fluorescence intensity (a.u.)
CACTTAACTGAACACTTACTTCTCGGTGACAAGTGAAATGCGGAGTCACCTAGTGCAG	10800 fluorescence intensity (a.u.)
CTGATGATTAGATTTATCATGCTTCCGCGCTTCAAAAGGGCGGAGTCACCTAGTGCAG	53400 fluorescence intensity (a.u.)
AAGGTTGTTAATTACAAACCATGTTTCGTACTACAACTCTCGGAGTCACCTAGTGCAG	4580 fluorescence intensity (a.u.)
GTCTAATTAGTCCATGATTAATTAGCCATAAGTTCTACAGCGGAGTCACCTAGTGCAG	53100 fluorescence intensity (a.u.)
GTCTCTGTCTCTCGCTCTGATTGAAGTGTTCTGCTGCCATCGGAGTCACCTAGTGCAG	20400 fluorescence intensity (a.u.)
TCAATAAATCATAAAACAAATTTATTAAGCCTAATTAATCCGGAGTCACCTAGTGCAG	14000 fluorescence intensity (a.u.)
TAAATTTTGACTGATAAGTATAAGTATAAGCGAAAAGATTCGGAGTCACCTAGTGCAG	12400 fluorescence intensity (a.u.)
TCGTATTTATGGCTAATTATTATTTCAGTGGTAGACGATTCGGAGTCACCTAGTGCAG	6670 fluorescence intensity (a.u.)
GATAGATAGATAGATAGATAGATAGATTTGTTGGCTGTGTCGGAGTCACCTAGTGCAG	63500 fluorescence intensity (a.u.)
GCTTAATTAGCCGCTTCAGTTGCACAGTAACTGAGGAACCCGGAGTCACCTAGTGCAG	32700 fluorescence intensity (a.u.)
TGTGAAAATGGATAATTAAGGGATCCCAAAGACCCATAAGCGGAGTCACCTAGTGCAG	10800 fluorescence intensity (a.u.)
TTGATTGATGGGTAGTAAGGAAACCTTTTGAATGAGTGGTCGGAGTCACCTAGTGCAG	64700 fluorescence intensity (a.u.)
TTTTATAATGATACTTAATTAATCATGTGCTAATAATCACCGGAGTCACCTAGTGCAG	9330 fluorescence intensity (a.u.)
ATTAATTAAGTTACTGTGTTACTCCTAGCTACTCCTCCGTCGGAGTCACCTAGTGCAG	22600 fluorescence intensity (a.u.)
TTTTGCAATGTGATTTGCTGGTTTGGATAGTGGAGAAGTTCGGAGTCACCTAGTGCAG	3300 fluorescence intensity (a.u.)
AGGACTACTATAATTGCAACTGAAATAAAACCTTGGCTTGCGGAGTCACCTAGTGCAG	5450 fluorescence intensity (a.u.)
CTTCTAATTTTGTTAATTGGGAAGACATCATAGAGTGGAACGGAGTCACCTAGTGCAG	65400 fluorescence intensity (a.u.)
ATCTGTCACATTAGACATAAATAAAATATTTGCGAAATGTCGGAGTCACCTAGTGCAG	3540 fluorescence intensity (a.u.)
AATACACATTGACAGATGAGTTAACGCCCGTGACAGGCTGCGGAGTCACCTAGTGCAG	20500 fluorescence intensity (a.u.)
ATGTCGACATACGTAATTAATGTACACTCAGAACATGTCGCGGAGTCACCTAGTGCAG	4870 fluorescence intensity (a.u.)
ATGATTTACTATTAATCTAGTCTATTGCTGAGATATACATCGGAGTCACCTAGTGCAG	11000 fluorescence intensity (a.u.)

Sequence	binding signal
ATGATTGTGATTTATATTTTGAAATAAAGAGAGTAGTAATCGGAGTCACCTAGTGCAG	50500 fluorescence intensity (a.u.)
CAGTTGATTGGCCGACGTTATGATATGGTAGCTGAATTAGCGGAGTCACCTAGTGCAG	44100 fluorescence intensity (a.u.)
TACGCTATACGCAGTAATTGATATATATAATCTTCATGGTCGGAGTCACCTAGTGCAG	8920 fluorescence intensity (a.u.)
AGTTATGTAATTGGATCATGAGTAGATATACATGTGTGCTCGGAGTCACCTAGTGCAG	29300 fluorescence intensity (a.u.)
CATCTTTGACCGGTTAAATTAGATCCTGTTCTAGATGAGGCGGAGTCACCTAGTGCAG	3480 fluorescence intensity (a.u.)
TTTAAGATGATCAGATTTCTAATTGCAGTTCACCTTAACTCGGAGTCACCTAGTGCAG	7420 fluorescence intensity (a.u.)
ATCTGATTCGTGATTAATTAGTAATTAATTAATCTTTACTCGGAGTCACCTAGTGCAG	61000 fluorescence intensity (a.u.)
AATAACTAATTGCATAGATTGTGACTAATTTGCGATGCGACGGAGTCACCTAGTGCAG	55200 fluorescence intensity (a.u.)
ATTAAAACTTAATTAAATATACTAATAGCTTTCTCATTTTCGGAGTCACCTAGTGCAG	7350 fluorescence intensity (a.u.)
TTGCTAATGACGGATTAATTATGCTTAATAAATTCATCTCCGGAGTCACCTAGTGCAG	20600 fluorescence intensity (a.u.)
GTTAATTTAATTGAAATTTAAATTTAAATCAATCTGCATTCGGAGTCACCTAGTGCAG	57600 fluorescence intensity (a.u.)
AAGGAAAATTAATAGCATACAGGCATGCATTTACGTACTTCGGAGTCACCTAGTGCAG	5500 fluorescence intensity (a.u.)
AACTGATATGTAGGGTATGATTGTAATGAAATTACGATTGCGGAGTCACCTAGTGCAG	10700 fluorescence intensity (a.u.)
ATTTGATTGACGAGGTATAGTAAAATGCGTCAACTTATGTCGGAGTCACCTAGTGCAG	63200 fluorescence intensity (a.u.)
TCTAGATTTGATCATTTTGACCTCTTGCTCCGTTAGATCTCGGAGTCACCTAGTGCAG	9940 fluorescence intensity (a.u.)
CCAACTAATCATGCTTAGTTAGCAATTAAGCCATAAACAACGGAGTCACCTAGTGCAG	9180 fluorescence intensity (a.u.)
GTCGATAAATTATTCGCGGCACAATTATTTGTGCCCCATTCGGAGTCACCTAGTGCAG	5580 fluorescence intensity (a.u.)
ATAATTATTCTGTTAATTAATCAATTATTATCTGGGAATCCGGAGTCACCTAGTGCAG	63600 fluorescence intensity (a.u.)
AATTGATTATTCCTAACAACATTCCGCGGATTAATTTTCTCGGAGTCACCTAGTGCAG	15500 fluorescence intensity (a.u.)
ATTGGCTAGATTGGAAGCAAGAGAAGCTGCAGCGAAGGCACGGAGTCACCTAGTGCAG	7860 fluorescence intensity (a.u.)
GGCTATTAGATTGGTTATAAATGAATTGGAGCCAATAGTGCGGAGTCACCTAGTGCAG	39100 fluorescence intensity (a.u.)
TTATGATTTAATTAGCGATTAATTATCCTAATTAGTGATTCGGAGTCACCTAGTGCAG	62200 fluorescence intensity (a.u.)
TGCTAGATTAAATTTTAAAACTATATTGTTCCTTTCATATCGGAGTCACCTAGTGCAG	12400 fluorescence intensity (a.u.)
